Bioassay records (PubChem)
This excerpt belongs to a sample that is enriched for hits.
Pf Dd2 growth: qHTS Primary assay for Inhibitors of Plasmodium falciparum Dd2 growth in vitro | P. falciparum Dd2 growth, SYBR Green, 72 h | Potency, µM (highest dose often 28.9 µM), without a hit: top-dose activity, negative = inhibition, most hits filed as inhibitors | 120,000 compounds, 4.3% hits; active = well fitted inhibition curve with a large enough effect;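 also: plate controls were DMSO vehicle for no effect and reference drug for full effect; nearly all actives have a fitted effect of over 65% in size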
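Readout: SYBR Green fluorescence, 485 nm excitation, 535 nm emission, after ~16 h lysis at 37C. Before that, Dd2-infected red cells (2.5% hematocrit) grew 72 h with compound, 29 uM top final concentration.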
* hit, by the source's call; [ ] = remark or other dose. Potency is read from the fitted curve at half-maximal effect.

What do the screens show for `CCCCNC(=O)CSc1nc2cc3c(cc2c(=O)n1CCCCCC(=O)NCc1ccc(OC)cc1)OCO3`?
Pf Dd2 growth: 21%

Results for CC(C)Cc1nc2nccc(-c3ccccc3)n2n1 ?
Pf Dd2 growth: -15%

What do the screens show for `O=[S+]1([O-])NC2(CCN(CC3CC3)C2)COc2ccncc21` (centres undefined)?
Pf Dd2 growth: 18%

Results for O=C(C1CCCC1)N1CCC2(CC1)CC(Cc1ccccc1)=NO2 ?
Pf Dd2 growth: 21%

How did COc1ccc(NC(=O)c2cnc3n[nH]c(-c4ccc(OC)cc4C)c3n2)cc1 do in these assays?
Pf Dd2 growth: -19%[44.1 µM]

How did Cc1ccc2c(c1)CC(C)N2S(=O)(=O)c1nnc(NC(=O)c2ccccc2F)s1 (centres undefined) do in these assays?
Pf Dd2 growth: -21%

Results for CCOC(=O)c1cnc2c(ccc3ccccc32)c1Nc1ccccc1OC ?
Pf Dd2 growth: 9%

What do the screens show for `CCn1c(=O)cc(OCC(=O)N2CCN(c3cccc(C)c3C)CC2)c2ccccc21`?
Pf Dd2 growth: 46%

What do the screens show for `CCc1ccc(-c2[nH]c3c(c2-c2c(-n4cccc4)n(C)c(=O)[nH]c2=O)c(=O)[nH]c(=O)n3C)cc1`?
Pf Dd2 growth: 71%

Results for COc1ccccc1NC(=O)CN1CCN(CC(=O)Nc2ccc(F)c(F)c2)CC1 ?
Pf Dd2 growth: -22%

Results for Cc1ccc(C(=O)Nc2ccc3c(N4CCOCC4)ncnc3c2)cc1 ?
Pf Dd2 growth: -11%

How did Fc1ccc(CN2CCCC3(CC(c4cccc(C(F)(F)F)c4)=NO3)C2)cc1 (centres undefined) do in these assays?
Pf Dd2 growth: -16%

How did COC(=O)c1c(NC(=O)COc2cc(C)c(Cl)c(C)c2)sc2c1CCCC2 do in these assays?
Pf Dd2 growth: 3%

How did CC(=O)NCCC(=O)N1Cc2ccccc2CC2(CCCN2CC2CCCCC2)C1 (centres undefined) do in these assays?
Pf Dd2 growth: 8.9µM*

Results for CCCN1CCCC12Cc1ccccc1CN(C(=O)CCNC(C)=O)C2 (centres undefined) ?
Pf Dd2 growth: -9%

How did Cc1cccc(NC(=O)Cn2c(=O)n(CC3CCC(C(=O)NCCc4ccccc4)CC3)c(=O)c3ccccc32)c1 (centres undefined) do in these assays?
Pf Dd2 growth: 11µM*

What do the screens show for `CC(=O)N1CCC(N2CCC[C@H]2c2nc(-c3ccc(N4CCC(C(N)=O)CC4)nc3)no2)CC1`?
Pf Dd2 growth: inactive

How did Cc1cccc(Cn2c(SCc3ccc(C(=O)NCc4ccccc4F)cc3)nc3cccnc32)c1 do in these assays?
Pf Dd2 growth: -27%

Results for Cc1ccc(Cl)cc1N1CCN(C(=O)c2cnn(-c3ccc(Cl)cc3)c2C2CCNCC2)CC1 ?
Pf Dd2 growth: 10µM*

How did COc1ccc(-c2cnnn2-c2ccc(NC(=O)c3ccccc3OC)cc2)cc1 do in these assays?
Pf Dd2 growth: 28%

How did CC(=O)N1Cc2ccccc2CC2(CCN(CC3CCNCC3)C2)C1 (centres undefined) do in these assays?
Pf Dd2 growth: 13%

How did O=C(c1ccc2c(c1)OCO2)N1CCC(Cc2nc(-c3ccccc3)no2)CC1 do in these assays?
Pf Dd2 growth: 5%

Results for O[C@H]1CC[C@@H](Cc2cc(CN3CCCCC3)on2)O[C@@H]1CNCc1cccnc1 ?
Pf Dd2 growth: -19%[44.1 µM]

Results for CC(C)c1ccc(C2=CC(c3cccc(Cl)c3)n3ncnc3N2)cc1 (centres undefined) ?
Pf Dd2 growth: 16%

How did COCc1nc(C2CC(NC(=O)CN3C(=O)CN(C)C3=O)C2)cc(=O)[nH]1 (centres undefined) do in these assays?
Pf Dd2 growth: -12%

What do the screens show for `CN1C(=O)C2(CCN(Cc3ccnn3C)C2)c2ccccc21` (centres undefined)?
Pf Dd2 growth: -22%[44.1 µM]

What do the screens show for `CCc1nc2c(c(-c3ccc(OC)cc3)n1)CCN(Cc1cccc(NC(C)=O)c1)CC2`?
Pf Dd2 growth: 13µM*

How did Fc1ccc(-c2noc([C@@H]3Cc4nc[nH]c4CN3Cc3cccs3)n2)cc1Cl do in these assays?
Pf Dd2 growth: 10µM*

What do the screens show for `O=[S+]1([O-])NCC2(CCN(Cc3cccc4ccccc34)C2)Nc2ccccc21` (centres undefined)?
Pf Dd2 growth: 13µM*

Results for CCCc1nnc(NC(=O)Nc2ccccc2Cl)s1 ?
Pf Dd2 growth: -12%

What do the screens show for `COc1ccccc1Cn1ccn(CC(=O)Nc2c(C)cc(C)cc2C)c(=O)c1=O`?
Pf Dd2 growth: 10%

Results for COCc1nc2nccc(-c3ccc4c(c3)OCCCO4)n2n1 ?
Pf Dd2 growth: -13%

Results for COc1ccc(OC)c(NC(=O)c2cccc3c2CCN3C(=O)c2ccc(F)cc2)c1 ?
Pf Dd2 growth: -28%

What do the screens show for `CN1CCc2c(sc(NC(=O)CSc3ccc(F)cc3)c2-c2nc3ccccc3s2)C1`?
Pf Dd2 growth: 13µM*

How did COc1ccc(C(=O)Nc2ccc(-c3noc([C@@H]4CCCN4Cc4ccc(F)c(F)c4)n3)cn2)cc1 do in these assays?
Pf Dd2 growth: inactive

What do the screens show for `O=C(NCC(c1cccnc1)N1CCN(c2ccccc2F)CC1)C(=O)Nc1ccc(F)cc1F` (centres undefined)?
Pf Dd2 growth: 3.2µM*

Results for CCN(CC1CCCO1)C(=O)C1CCN(c2nc(-c3ccccc3)nc3c2CCC3)CC1 (centres undefined) ?
Pf Dd2 growth: 11µM*

What do the screens show for `CCOc1ccccc1NC(=O)CN1C(=O)C(=O)c2ccccc21`?
Pf Dd2 growth: 158%[5.79 µM]

How did Cc1ccc(C)c(Cn2c3ccccc3c3cnn(CC(=O)NCCc4ccccc4)c(=O)c32)c1 do in these assays?
Pf Dd2 growth: 20%

What do the screens show for `Cn1cc(CN(C(=O)Nc2ccccc2)C2CCCCC2)c2ccccc21`?
Pf Dd2 growth: 3.2µM*

What do the screens show for `Cc1ccc(CCNC(=O)c2cc(Nc3ccc(C)c(C)c3)nc3ccccc23)cc1`?
Pf Dd2 growth: -2%

What do the screens show for `CC(=O)N1Cc2ccccc2OC2(CCN(C(=O)CCc3c[nH]c4ccccc34)CC2)C1`?
Pf Dd2 growth: -27%

How did Cc1ccc2nc(N3CCN(C(=O)C4CC4)CC3)sc2c1 do in these assays?
Pf Dd2 growth: 33%

What do the screens show for `CCOC(=O)c1c(C)oc2nc(C)nc(NCCc3ccc(Cl)cc3)c12`?
Pf Dd2 growth: -18%

Results for O=C(CCc1ccccc1)N1CC(c2noc(COc3ccccc3)n2)C1 ?
Pf Dd2 growth: inactive

How did CN1CC2(CCN(C(=O)CCc3nc(-c4ccco4)no3)C2)OC1=O (centres undefined) do in these assays?
Pf Dd2 growth: 25%

What do the screens show for `COc1cccc(C(=O)NCCn2ccn3nc(-c4ccc(F)cc4)cc3c2=O)c1OC`?
Pf Dd2 growth: inactive

How did O=C1CC2CCN(Cc3ccc(F)cc3)CC2CCN1 (centres undefined) do in these assays?
Pf Dd2 growth: 4%[44.1 µM]

Results for O=C(NCC1CCN(Cc2ccccn2)C1)Nc1ccc(F)cc1 (centres undefined) ?
Pf Dd2 growth: -16%

How did O=C(NCCC1CCN(C(=O)Nc2ccccc2F)CC1)C1CCCC1 do in these assays?
Pf Dd2 growth: -2%

What do the screens show for `Cc1cccc(C)c1NC(=O)Cn1c(=O)n(CC2CCC(C(=O)NCCc3ccccc3)CC2)c(=O)c2ccccc21` (centres undefined)?
Pf Dd2 growth: inactive

What do the screens show for `Cc1cccc(C(=O)N2CCC(N3CCN(Cc4ccc(F)cc4)C(=O)C3=O)CC2)c1`?
Pf Dd2 growth: 17%
